Bioassay records deposited in PubChem BioAssay by several laboratories.
In the library only some 6.9% were active in any assay of this set; here they are far more common.
MPTP block: blocks calcium-induced mitochondrial swelling; 360,000 tested, 1.4% active; AID 602449; isolated mouse mitochondria, Ca2+ swelling absorbance, 30 min; inhibition, % at 10 µM;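 active = inhibition of 50% or more, scaled per plate between neutral and stimulator controls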
Beta cell apopt: beta cell apoptosis inhibition; INS-1E cytokine-induced death, ATP luminescence, 48 h; percent of positive-control rescue, neutral wells zero; protection from apoptosis, % (no concentration beside the values); 300,000 tested, 0.8% active;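 active = Every replicate reaches about 75%, or at least half do and their mean reaches it too, limit read from the data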;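 note: higher means more ATP so stronger rescue from cytokine killing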
GRIN3A LBD mod: NR3A (human) ligand-binding domain modulation; Tm shift relative to glycine control, % at 25 µM; NR3A LBD differential scanning fluorimetry, Tm shift; 0% = protein alone, 100% = glycine-bound protein; 340,000 tested, 2.5% active;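 active = melting temperature shift of at least 10% of the positive control shift, at one fixed dose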
CSC inhib: blocks cancer stem cells | cancer stem cell-like cells viability, luminescence | 300,000 tested, 1.1% active | inhibition, % at 7.5 µM | AID 2717; in the data active = inhibition above about 75%; tested in HMLE shEcad cells
Mdm2-MdmX inh: human Mdm2/MdmX binding inhibition; O15151+Q00987; SaOS-2 split-luciferase Mdm2/MdmX complementation, luminescence; inhibition, % at 8 µM; 330,000 tested, 3% active; AID 485346;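 active = inhibition of at least 50% at 8 µM in the primary screen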
SKKanGAS inh: blocks kanamycin growth of S. pyogenes SKKanGAS strain. BacTiter-Glo, 6 h. inhibition, % at 7.5 µM. 300,000 tested, 1.3% active. AID 1662;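 active = mean replicate score, as percent of positive control median, at least 50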;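 note: strain carries kanamycin resistance gene driven by streptokinase promoter and grows in 40 µg/ml kanamycin; loss of luminescence reflects streptokinase promoter inhibition or plain growth inhibition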
Each line names hits and unclear results; the compound was inactive in the other large screens.

C=CCNc1nc(N)c([N+](=O)[O-])c(N2CCCCCC2)n1	none
CCc1noc(C)c1C(=O)Nc1cc(S(=O)(=O)N2CCOCC2)ccc1N1CCN(CC)CC1	none (no result: CSC inhib)
CNC(=O)c1c[nH]c2ccc(S(=O)(=O)Nc3ccccc3F)cc2c1=O	none
Cc1ccc(CS(=O)(=O)CCC(=O)NCc2ccccc2Cl)cc1	none
CSc1ccccc1C(=O)OCC(=O)NC1CCCCCCC1	none (no result: Beta cell apopt, GRIN3A LBD mod, CSC inhib, Mdm2-MdmX inh, SKKanGAS inh)
CCCCCCc1nc2ccccc2c(=O)n1NC(=O)c1c(O)c2c(n(CC(C)C)c1=O)CCCC2	SKKanGAS inh 57
COc1ccc(CNC(=O)CSc2cccc3cccnc23)cc1	none (no result: Beta cell apopt, CSC inhib)
COC1=C(Nc2ccccc2OC)C(=O)c2ccccc2C1=O	Beta cell apopt 83
O=C(O)c1ccc(-c2nc(-c3ccc(Cl)c(Cl)c3)cs2)cc1	SKKanGAS inh 57 (no result: CSC inhib)
CCOc1ccc2nc(NC(=O)c3cccc(-c4cc5ccccc5oc4=O)c3)sc2c1	Beta cell apopt 81 (no result: Mdm2-MdmX inh)
COC(=O)c1sccc1NS(=O)(=O)c1ccccc1[N+](=O)[O-]	none (no result: Beta cell apopt, CSC inhib, SKKanGAS inh)
CCOC(=O)c1cc2cc(OC)ccc2[nH]1	GRIN3A LBD mod 11
O=C(CSc1ncn[nH]1)Nc1ccc(OCc2ccccc2)cc1	none
NCC(c1ccccc1)c1c[nH]c2ccccc12 (stereo not drawn)	none
O=C1/C(=C/c2cccnc2)SC(=NCc2ccccc2)N1Cc1ccccc1	SKKanGAS inh 54 (no result: CSC inhib)
O=C(C[n+]1ccccc1)N/N=C/c1cc(Br)cc(Br)c1O	SKKanGAS inh 102
C/C=C(\C)C(=O)O[C@@H]([C@H](O)c1cc2ccc(=O)oc2cc1OC)C(C)(C)O	none (no result: SKKanGAS inh)
O=C(Nc1nc(-c2nc3ccccc3s2)cs1)C1COc2ccccc2O1 (stereo not drawn)	SKKanGAS inh 76
Nc1nonc1-n1nnc(C(=O)N/N=C/c2cccnc2)c1CSc1ccccc1	GRIN3A LBD mod 19
CSC1=N/C(=C\c2ccccc2F)C(=O)S1	GRIN3A LBD mod 16
Cc1cc(C)n(-c2ccc(NC(=O)C3CCCCN3C(=O)c3sccc3C)cc2)n1 (stereo not drawn)	none (no result: Beta cell apopt)
CCc1nc2c(OCc3ccc(Cl)cc3Cl)cccn2c1N(C=O)Cc1ccc(OC)cc1	none (no result: Beta cell apopt, GRIN3A LBD mod, CSC inhib, Mdm2-MdmX inh, SKKanGAS inh)
O=C(Cc1cccc([N+](=O)[O-])c1)Nc1ccccc1	none (no result: Beta cell apopt, GRIN3A LBD mod, CSC inhib, Mdm2-MdmX inh, SKKanGAS inh)
CC1(C)CC(=O)C(C=NCC2CCN(C(=S)Nc3cccc(Cl)c3)CC2)=C(O)C1	none
CCOc1ccc(C(=O)NCc2ccccc2)cc1Br	GRIN3A LBD mod 12
Cc1[nH]n2c(=O)cc(C(C)(C)C)nc2c1-c1ccccc1	SKKanGAS inh 89
COc1ccc(NC(=O)c2csc(C)c2)cc1OC	none
Cc1ccc(O)c(C(=O)CC(=O)c2ccccc2Cl)c1	SKKanGAS inh 81
CCN1C(=O)C(CC(=O)Nc2ccccc2Cl)N(NC(=O)c2cccc(F)c2)C1=S (stereo not drawn)	none
O=C(COc1ccc(-c2ccccc2)cc1)N/N=C/c1ccccc1Br	none
Cc1ccc2nc(-c3ccc(NC(=O)CN4C(=O)NC(C)(c5ccc(OC(F)F)cc5)C4=O)cc3)sc2c1 (stereo not drawn)	GRIN3A LBD mod 34.6
CN(CCc1ccccc1)C(=O)c1ccc(NC(=O)Cc2ccc(NC(=O)C3CCCN(C(=O)CCc4ccccc4)C3)cc2)cc1 (stereo not drawn)	GRIN3A LBD mod 11 (no result: Beta cell apopt, CSC inhib, Mdm2-MdmX inh, SKKanGAS inh)
COc1cc(C)c(Cl)cc1S(=O)(=O)NCc1ccccn1	none
O=[N+]([O-])c1ccc(O)c(/C=N/Nc2ccc(Cl)nn2)c1	Beta cell apopt 110, CSC inhib 107, SKKanGAS inh 102
Cc1ccc(NC(=O)O/N=C/c2ccc(Br)cc2)cc1	none
O=C(NCC1CCCO1)/C(=C\c1cccc([N+](=O)[O-])c1)NC(=O)c1ccccc1 (stereo not drawn)	none (no result: SKKanGAS inh)
CC1(C(=O)Nc2ccc3nc[nH]c3c2)CCN1C(=O)c1ccccc1CCc1ccccc1 (stereo not drawn)	none (no result: Beta cell apopt, GRIN3A LBD mod, CSC inhib, Mdm2-MdmX inh, SKKanGAS inh)
COc1ccc(NC(=O)O/N=C/c2ccc(Br)cc2)cc1	GRIN3A LBD mod 34
CC1CN=C(c2cccn2Cc2ccc(F)cc2Cl)O1 (stereo not drawn)	GRIN3A LBD mod 12
Cc1ccnc(NC(=O)C2CCN(S(=O)(=O)c3ccc(C)c(C)c3)CC2)c1	none (no result: CSC inhib)
COC(=O)c1ccc(CSc2nc3ccccc3c(=O)n2CC(C)C)o1	GRIN3A LBD mod 20.4
Nc1ccccc1C#Cc1ccc2[nH]ccc2c1	GRIN3A LBD mod 19
c1ccc(Nc2nc(N3CCCCC3)nc(N3CCCCC3)n2)cc1	SKKanGAS inh 84
CCN1C(=O)[C@H]2[C@@H](c3ccc(-c4ccccc4)cc3)N[C@@](Cc3ccccc3)(C(=O)OC)[C@H]2C1=O	none
Cc1ccc(-c2cc(C(=O)NCCN3CCOCC3)c3ccccc3n2)o1	none
Cc1[nH]n(-c2c(Cl)cc(Cl)cc2Cl)c(=O)c1C=Nc1ccc(S(=O)(=O)N2CCOCC2)cc1	GRIN3A LBD mod 11
CCOC(=O)C1C(C(=O)OC)=C(c2ccc(F)cc2)c2ccccc2N1S(=O)(=O)C(F)(F)F (stereo not drawn)	none (no result: Beta cell apopt, CSC inhib, SKKanGAS inh)
COc1ccc(NC(=O)c2cc(-c3ccco3)on2)cc1	none (no result: Beta cell apopt, CSC inhib)
CCCCOc1cccc(-c2cc(C(=O)NNC(=S)NCC)c3ccccc3n2)c1	GRIN3A LBD mod 11
O=C(O)C1=CC(=C(c2ccc(O)c(C(=O)O)c2)c2ccc(O)c(C(=O)O)c2)C=CC1=O	none (no result: MPTP block, GRIN3A LBD mod, Mdm2-MdmX inh, SKKanGAS inh)
O=C(NCCCN1CCCC1)C1CCN(C(=O)c2cc3sccc3n2Cc2ccc(F)cc2)CC1	GRIN3A LBD mod 11
Clc1ccc(-n2ncc3c(NCc4ccc5c(c4)OCO5)ncnc32)cc1	GRIN3A LBD mod 12
CCOCC(=O)Nc1nc2ccc(S(C)(=O)=O)cc2s1	none
O=C1Nc2ccccc2/C1=C/c1ccccc1F	none
COC(=O)N/N=C/c1ccc(-c2ccc(Cl)cc2Cl)o1	none
Fc1cccc(-c2cc3nc4c(c(NCc5ccco5)n3n2)CCCC4)c1	CSC inhib 93
COc1cc(/C=N/NC(=O)c2cccc(S(=O)(=O)N3CCCC3)c2)ccc1O	GRIN3A LBD mod 15
COc1ccc(/C=C2\C(=O)ON=C2c2ccccc2)cc1	GRIN3A LBD mod 19
COc1cccc(NC(=O)COC(=O)c2ccc(C)c(S(=O)(=O)N3CCCCC3)c2)c1	none (no result: SKKanGAS inh)
CCN=C1S/C(=C\c2ccc(-c3cccc(C(=O)O)c3)o2)C(=O)N1CC	SKKanGAS inh 56
COCCNc1nc(-c2ccc(OC)cc2C)c2sc(-c3ccccc3)cc2n1	none (no result: Beta cell apopt, GRIN3A LBD mod, CSC inhib, Mdm2-MdmX inh, SKKanGAS inh)
COc1cc(C(=O)Nc2ccccc2N2CCOCC2)ccc1OCc1c(C)noc1C	GRIN3A LBD mod 12
CCOC(=O)c1c(NC(=O)COC(=O)CCOc2ccccc2C)sc(C(=O)NC)c1C	none (no result: Beta cell apopt)
N/C(=N\OC(=O)c1ccc2c(c1)OCO2)c1cccc(Br)c1	none
Cc1nc2ccccc2c(C)c1CC(=O)OC(C)C(=O)NC1(C#N)CCCCC1 (stereo not drawn)	none
CCC(=O)Nc1ccc(NC(=O)c2ccc3ccccc3c2)cc1	GRIN3A LBD mod 10
COC(=O)COc1ccc(S(=O)(=O)Nc2ccc3c(c2)OCO3)cc1	none
